From PubChem BioAssay (NCI) come the findings set out here.

Test [1] is described as follows: NCI Yeast Anticancer Drug Screen. Data for the rad50 strain (AID 155).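 Also: 0% = growth of vehicle-only cultures of the same strain.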 Particulars: S. cerevisiae rad50 strain growth inhibition, hits give high values. The method, boiled down:
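A DNA repair-deficient yeast mutant serves as the test organism; compound-induced growth inhibition is calculated against vehicle-treated cells.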

Test [2] can be described thus: NCI Yeast Anticancer Drug Screen. Data for the mec2-1 strain (AID 157). Particulars: S. cerevisiae mec2-1 strain, hits give high values. The method, boiled down:
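Using mec2-1 yeast: add compound, measure growth, express inhibition versus vehicle-treated cultures.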

The nature of test [3]: NCI Yeast Anticancer Drug Screen. Data for the sgs1 mgt1 strain (AID 161).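 Also: 0% = growth of cultures given vehicle only.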 Particulars: S. cerevisiae sgs1 mgt1 strain, hits give high values. The method, boiled down: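 Yeast cells carrying a defined DNA-repair defect were exposed to test compounds. Growth inhibition was measured relative to vehicle-treated controls.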
The nature of test [4]: NCI Yeast Anticancer Drug Screen. Data for the cln2 rad14 strain (AID 165).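 Also: 0% = growth equal to vehicle treated cultures.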 Particulars: S. cerevisiae cln2 rad14 strain, hits give high values. The method, boiled down:
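Yeast strain cln2 rad14, bearing defects in cell cycle control and DNA repair, serves as the test system; values reflect growth inhibition compared with vehicle.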

The nature of test [5]: NCI Yeast Anticancer Drug Screen. Data for the bub3 strain (AID 167). Conditions: S. cerevisiae bub3 mutant strain, hits give high values. The method, boiled down: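 Inhibition values come from growth of compound-treated mutant yeast normalised to vehicle-treated controls.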
The nature of test [6]: NCI Yeast Anticancer Drug Screen. Data for the mlh1 rad18 strain (AID 175). Particulars: S. cerevisiae mlh1 rad18 strain growth inhibition, hits give high values. The method, boiled down:
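Steps: expose repair-defective yeast to compound; measure growth; express inhibition against vehicle-treated controls.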

Where [7] appears, read: at 5.0 µM (retest, dose inferred, filed as 0.5).
Setting [8] is: at 50.0 µM (retest, dose inferred, filed as 5.0).

About 79,000 compounds went through this panel and 15% of them were active in at least one assay; those are over-represented in the sample as a whole. Unmarked numbers belong to inactive results. Active and inactive are the calls of the source. Rule as the data show it: active = growth inhibition above about 70%; inactive = the rest.

On to `Cc1n(-c2ccccc2)c2c([n+]1Cc1ccc([N+](=O)[O-])cc1)C(=O)c1ccccc1C2=O`, for which the growth inhibition in test [1] (setting [7]) was 1%; in test [1] (setting [8]) it was 97% (active); in test [1] (at 50.0 µM), 85.2% (active); in test [2] (setting [7]) it was -7%; in test [2] (setting [8]) it was 98% (active); in test [2] (at 50.0 µM) it was 89% (active). Besides, the growth inhibition in test [3] (setting [7]) was -10%; in test [3] (setting [8]), 98% (active); in test [3] (at 50.0 µM), 88.5% (active); in test [4] (setting [7]), 1%; in test [4] (setting [8]) it was 92% (active); in test [4] (at 50.0 µM) it was 85.2% (active). For the same molecule, the growth inhibition in test [5] (setting [7]) is -6%; in test [5] (setting [8]), 98% (active); in test [5] (at 50.0 µM), 88.5% (active); in test [6] (setting [7]), -8%; in test [6] (setting [8]) it was 96% (active).
`CCCCCCCCCCNC1CC(OC2CC(O)(C(O)CO)Cc3c(O)c4c(c(O)c32)C(=O)c2c(OC)cccc2C4=O)OC(C)C1O` (stereo unspecified): the growth inhibition is 96% (active) in test [1] (setting [7]); 97% (active) in test [1] (setting [8]); 85.8% (active) in test [1] (at 50.0 µM); 99% (active) in test [2] (setting [7]); 98% (active) in test [2] (setting [8]); 89.7% (active) in test [2] (at 50.0 µM). The growth inhibition in test [3] (setting [7]) was 95% (active); in test [3] (setting [8]), 98% (active); in test [3] (at 50.0 µM), 90.2% (active); in test [4] (setting [7]), 80% (active); in test [4] (setting [8]), 96% (active); in test [4] (at 50.0 µM), 88.2% (active). Besides, the growth inhibition is 49% in test [5] (setting [7]); 97% (active) in test [5] (setting [8]); 87.8% (active) in test [5] (at 50.0 µM); 99% (active) in test [6] (setting [7]); 96% (active) in test [6] (setting [8]).
With `CC[C@](O)(CC(=O)O[C@H]1C(=O)O[C@@H]2C[C@H]3C(C)=CC(=O)[C@@H](O)[C@]3(C)[C@H]3[C@@]4(O)OC[C@]32[C@@H]1[C@@H](C)[C@H]4O)C(C)C`, the growth inhibition in test [1] (setting [7]) was 44%; in test [1] (setting [8]) it was 97% (active); in test [1] (at 50.0 µM), 88.9% (active); in test [2] (setting [7]) it was 35%; in test [2] (setting [8]) it was 98% (active); in test [2] (at 50.0 µM) it was 91.7% (active). For the same molecule, the growth inhibition in test [3] (setting [7]) is 57%; in test [3] (setting [8]), 98% (active); in test [3] (at 50.0 µM) it was 88.9% (active); in test [4] (setting [7]), 58%; in test [4] (setting [8]), 98% (active); in test [4] (at 50.0 µM), 92.1% (active). For the same molecule, the growth inhibition was 51% in test [5] (setting [7]); 98% (active) in test [5] (setting [8]); 90.3% (active) in test [5] (at 50.0 µM); 50% in test [6] (setting [7]); 97% (active) in test [6] (setting [8]).
On to `Cc1cc(NCCCCCCCNc2cc(C)nc3cc([N+](=O)[O-])ccc23)c2ccc([N+](=O)[O-])cc2n1`, for which the growth inhibition in test [1] (setting [7]) is 1%; in test [1] (setting [8]), 87% (active); in test [1] (at 50.0 µM), 68.5%; in test [2] (setting [7]) it was 15%; in test [2] (setting [8]), 83% (active); in test [2] (at 50.0 µM), 77% (active). Moreover, the growth inhibition was 5% in test [3] (setting [7]); 90% (active) in test [3] (setting [8]); 72.2% (active) in test [3] (at 50.0 µM); 14% in test [4] (setting [7]); 70% (active) in test [4] (setting [8]); 57.8% in test [4] (at 50.0 µM). In addition, the growth inhibition in test [5] (setting [7]) was 1%; in test [5] (setting [8]), 83% (active); in test [5] (at 50.0 µM), 73.1% (active); in test [6] (setting [7]) it was 5%; in test [6] (setting [8]), 88% (active).
As for `O=C1c2ccccc2-n2c1nc1ccccc1c2=O`, the growth inhibition in test [1] (setting [7]) was 18%; in test [1] (setting [8]), 83% (active); in test [1] (at 50.0 µM), 74% (active); in test [2] (setting [7]), 14%; in test [2] (setting [8]), 48%; in test [2] (at 50.0 µM) it was 57%. The growth inhibition in test [3] (setting [7]) is 21%; in test [3] (setting [8]) it was 39%; in test [3] (at 50.0 µM), 29.2%; in test [4] (setting [7]) it was 30%; in test [4] (setting [8]) it was 43%; in test [4] (at 50.0 µM), 17.9%. Besides, the growth inhibition was 32% in test [5] (setting [7]); 57% in test [5] (setting [8]); 53.1% in test [5] (at 50.0 µM); 23% in test [6] (setting [7]); 62% in test [6] (setting [8]).
With `CN(C)CCNc1ccc(CO)c2oc3ccc(O)cc3c(=O)c12`, the growth inhibition in test [1] (setting [7]) was 17%; in test [1] (setting [8]) it was 41%; in test [1] (at 50.0 µM) it was 26.5%; in test [2] (setting [7]), 13%; in test [2] (setting [8]), 41%; in test [2] (at 50.0 µM) it was 59.9%. In addition, the growth inhibition in test [3] (setting [7]) was 13%; in test [3] (setting [8]), 36%; in test [3] (at 50.0 µM), 9.95%; in test [4] (setting [7]), 22%; in test [4] (setting [8]), 28%; in test [4] (at 50.0 µM), -14.1%. Also, the growth inhibition in test [5] (setting [7]) was 15%; in test [5] (setting [8]), 66%; in test [5] (at 50.0 µM), 49%; in test [6] (setting [7]), 21%; in test [6] (setting [8]) it was 63%.
`CN1C(c2ccccc2)CC(=NOCc2ccccc2)CC1c1ccccc1` (stereo unspecified): the growth inhibition in test [1] (setting [7]) is 83% (active); in test [1] (setting [8]), 96% (active); in test [1] (at 50.0 µM), 78.5% (active); in test [2] (setting [7]), 94% (active); in test [2] (setting [8]) it was 97% (active); in test [2] (at 50.0 µM), 83.8% (active). For the same molecule, the growth inhibition in test [3] (setting [7]) was 76% (active); in test [3] (setting [8]) it was 97% (active); in test [3] (at 50.0 µM) it was 88.8% (active); in test [4] (setting [7]), 65%; in test [4] (setting [8]), 97% (active); in test [4] (at 50.0 µM), 86.6% (active). Moreover, the growth inhibition is 78% (active) in test [5] (setting [7]); 96% (active) in test [5] (setting [8]); 84% (active) in test [5] (at 50.0 µM); 94% (active) in test [6] (setting [7]); 96% (active) in test [6] (setting [8]).
As to `CCCCCCCc1c(Cl)nc(Cl)nc1Cl`, the growth inhibition in test [1] (setting [7]) was 11%; in test [1] (setting [8]), 92% (active); in test [1] (at 50.0 µM), 78.3% (active); in test [2] (setting [7]), 12%; in test [2] (setting [8]), 97% (active); in test [2] (at 50.0 µM), 88.3% (active). Further, the growth inhibition in test [3] (setting [7]) was 3%; in test [3] (setting [8]), 96% (active); in test [3] (at 50.0 µM), 87% (active); in test [4] (setting [7]) it was 11%; in test [4] (setting [8]), 78% (active); in test [4] (at 50.0 µM), 46%. Besides, the growth inhibition is 4% in test [5] (setting [7]); 99% (active) in test [5] (setting [8]); 76.2% (active) in test [5] (at 50.0 µM); 16% in test [6] (setting [7]); 96% (active) in test [6] (setting [8]).
Turning to `C=C1CC2(CC(c3ccccc3OC)OC(c3ccccc3OC)C2)OC1=O` (stereo unspecified), the growth inhibition was 34% in test [1] (setting [7]); 58% in test [1] (setting [8]); 61.1% in test [1] (at 50.0 µM); 15% in test [2] (setting [7]); 10% in test [2] (setting [8]); 74.7% (active) in test [2] (at 50.0 µM). The growth inhibition in test [3] (setting [7]) is 26%; in test [3] (setting [8]), 70% (active); in test [3] (at 50.0 µM) it was 54.2%; in test [4] (setting [7]) it was 23%; in test [4] (setting [8]) it was 79% (active); in test [4] (at 50.0 µM) it was 71.8% (active). In addition, the growth inhibition in test [5] (setting [7]) was 21%; in test [5] (setting [8]) it was 14%; in test [5] (at 50.0 µM), 60.5%; in test [6] (setting [7]), 40%; in test [6] (setting [8]), 88% (active).
On to `Nc1ccc(Cc2ccc(Br)cc2)cc1`, for which the growth inhibition in test [1] (setting [7]) is 28%; in test [1] (setting [8]), 98% (active); in test [1] (at 50.0 µM) it was 99.2% (active); in test [2] (setting [7]), 12%; in test [2] (setting [8]), 99% (active); in test [2] (at 50.0 µM), 99.3% (active). The growth inhibition in test [3] (setting [7]) is 1%; in test [3] (setting [8]), 99% (active); in test [3] (at 50.0 µM), 99.3% (active); in test [4] (setting [7]), 8%; in test [4] (setting [8]), 98% (active); in test [4] (at 50.0 µM), 98.8% (active). Besides, the growth inhibition in test [5] (setting [7]) was 30%; in test [5] (setting [8]), 98% (active); in test [5] (at 50.0 µM), 98.8% (active); in test [6] (setting [7]), 30%; in test [6] (setting [8]), 98% (active); in test [6] (at 50.0 µM), 99.2% (active).
